The record followed here is PubChem BioAssay (NCI).

Test in all cases: NCI-60 one-dose screen, 48 h (100 = growth as untreated, 0 = no growth, -100 = all killed)
What all share (conditions): 10 µM unless noted

For experiment [1], the system named is NCI-H23 lung.
Experiment [2] relates to NCI-H226 lung.
For experiment [3], the system named is NCI-H322M lung.
For experiment [4], the system named is HOP-62 NSCLC.
In experiment [5] the test system is NCI-H460 lung.
Experiment [6] relates to HOP-92 NSCLC.
Experiment [7] relates to NCI-H522 lung.
Experiment [8] deals with A549/ATCC NSCLC.
Experiment [9] has as its system 786-0 renal.
Experiment [10] relates to COLO 205 colon.
In experiment [11] the test system is DU-145 prostate.
Experiment [12] has as its system K-562 leukemia.
In experiment [13] the test system is MALME-3M melanoma.
For experiment [14], the system named is MDA-MB-231 breast.
The test system of experiment [15] is RXF 393 renal.
In experiment [16] the test system is SF-268 CNS.
The test system of experiment [17] is SF-295 CNS.
Experiment [18] concerns SF-539 CNS.
Experiment [19] relates to UACC-257 melanoma.
Experiment [20] concerns M14 melanoma.

The panel holds about 83,000 compounds, 20% with a hit somewhere; the sample as a whole holds those more often.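 Activity criterion: percent growth below 10, measured after cells in 96-well plates were exposed to a single compound concentration for 48 hours.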 A number with no mark means an inactive call. Active and inactive are the calls of the source.

Regarding `Cc1c(-c2ccc(O)cc2)n(Cc2ccc(OCCN3CCCCCC3)cc2)c2ccc(O)cc12`, the growth in experiment [1] was 77%; in experiment [2], 89.7%; in experiment [3], 92.3%; in [4] it was 80.6%; in experiment [5] it was 89.3%; in experiment [6], 59.3%. The growth is 75.5% in experiment [7]; 72.5% in [8]; 75.7% in experiment [9]; 106% in experiment [10]; 87% in experiment [11]; -6.6% (active) in experiment [12]. The growth in experiment [13] was 69.5%; in experiment [14], 82.3%; in experiment [15], 49.9%; in [16], 74.2%; in experiment [17], 99.1%; in [18], 61.7%. Also, in experiment [19], the growth was 81.6%.

As for `N#Cc1nc(-c2ccccc2)oc1S(=O)(=O)N1CCN(c2ccccc2)CC1`, the growth is 74.9% in experiment [1]; 87.2% in experiment [2]; 95.6% in experiment [3]; 104% in experiment [4]; 97.8% in experiment [5]; 116% in experiment [6]. In addition, the growth was 58.6% in [7]; 99.9% in experiment [8]; 99.8% in experiment [9]; 122% in experiment [10]; 107% in experiment [11]; 34.9% in [12]. The growth in experiment [13] is 90.1%; in [14], 105%; in [15], 114%; in experiment [16] it was 107%; in experiment [17] it was 105%; in [18] it was 100%. The values for the growth in [19] and in [20] were 92.7% and 81.1%, respectively.

Take `NNc1nc(-c2cccnc2)nc2c1sc(=S)n2-c1ccccc1`: the growth was 102% in experiment [1]; 105% in [2]; 101% in [3]; 69.1% in experiment [4]; 107% in experiment [5]; 84.9% in experiment [6]. Further, the growth was 58.7% in [7]; 87.7% in [8]; 89.7% in experiment [9]; 98.4% in experiment [10]; 106% in experiment [11]; 75.5% in experiment [12]. Also, the growth is 100% in experiment [13]; 105% in experiment [14]; 114% in experiment [15]; 89.6% in experiment [16]; 98.1% in experiment [17]; 95.6% in [18]. Further, the growth in experiment [19] was 92.3%; in experiment [20] it was 99.9%.

For `CS(=O)(=O)c1ccc(-c2cnn3ccc(-c4cccc(S(=O)(=O)C5CC5)c4)nc23)cc1`, the growth in [1] was 56.8%; in experiment [2] it was 60.5%; in experiment [3], 57.9%; in [4], 48.7%; in experiment [5], 43.7%; in experiment [6], 41.9%. Also, the growth in experiment [7] was 31.5%; in [8], 45%; in [9], 61.3%; in experiment [10] it was 64.3%; in experiment [11], 61.7%; in [12], 78%. Further, the growth is 50.2% in experiment [13]; 53% in [14]; 22.2% in experiment [15]; 45.5% in experiment [16]; 56.9% in [17]; 60.8% in [18]. Besides, the growth in [19] was 58.3%.

With `COc1ccc(/C=C/C(=O)c2cccc(OCCCCOc3cccc(C(=O)/C=C/c4ccc(OC)c(OC)c4)c3)c2)cc1OC`, the growth in experiment [1] was 54.5%; in experiment [2] it was 57.5%; in experiment [3], 87.3%; in [4], 72.8%; in experiment [5], 80.5%; in [6] it was 55.3%. Also, the growth is 64.4% in experiment [7]; 78% in experiment [8]; 89.8% in [9]; 112% in experiment [10]; 83.3% in [11]; 50.7% in experiment [12]. Also, the growth in experiment [13] was 77.7%; in experiment [14] it was 87.7%; in experiment [15], 79.1%; in experiment [16], 76.2%; in experiment [17], 47%; in experiment [18] it was 87.7%. Besides, the growth was 57.1% in experiment [19] and 78.6% in [20].

Consider `C#COc1cccc(Nc2c(C#N)cnc3ncc(NC(=O)CCl)cc23)c1`, for which the growth in experiment [1] is 59.6% [6.25 µM]; in experiment [2], 57.2% [6.25 µM]; in experiment [3], 53.1% [6.25 µM]; in experiment [4], 32.8% [6.25 µM]; in experiment [5], 11.8% [6.25 µM]; in experiment [6], 54.5% [6.25 µM]. Moreover, the growth was -69.4% [6.25 µM] (active) in [7]; 31.2% [6.25 µM] in experiment [8]; -23.4% [6.25 µM] (active) in experiment [9]; 17.5% [6.25 µM] in [10]; 33.2% [6.25 µM] in experiment [11]; 6.93% [6.25 µM] (active) in [12]. For the same compound, the growth in [13] is 76.9% [6.25 µM]; in experiment [14] it was 20.9% [6.25 µM]; in experiment [15], 54% [6.25 µM]; in experiment [16], 6.32% [6.25 µM] (active); in experiment [17], 42.1% [6.25 µM]; in experiment [18], -7.95% [6.25 µM] (active). The growth in [19] is 47.1% [6.25 µM]; in experiment [20] it was 41.2% [6.25 µM].

Consider `CN(C)CC(C)(C)C(=O)/C=C/c1ccccc1`, for which the growth in experiment [1] was -28.8% [25 µM] (active); in experiment [2] it was -17.9% [25 µM] (active); in experiment [3] it was -16.3% [25 µM] (active); in [4], 12.3% [25 µM]; in experiment [5], -27% [25 µM] (active); in [6], -32.3% [25 µM] (active). For the same compound, the growth in experiment [7] was -81.1% [25 µM] (active); in experiment [8], 0.382% [25 µM] (active); in experiment [9], -46.6% [25 µM] (active); in experiment [10] it was -87% [25 µM] (active); in experiment [11] it was -46.5% [25 µM] (active); in [12] it was 1.32% [25 µM] (active). Also, the growth is -69.5% [25 µM] (active) in [13]; -10.9% [25 µM] (active) in [14]; -77.2% [25 µM] (active) in [15]; 1.85% [25 µM] (active) in [16]; 7.02% [25 µM] (active) in [17]; -77.2% [25 µM] (active) in experiment [18]. Besides, the growth in [19] was -43.5% [25 µM] (active); in experiment [20], -50.4% [25 µM] (active).
